Screening data (PubChem BioAssay)
DT40 TDP1 CPT – DT40-hTDP1 cell growth loss with CPT. chicken DT40 Tdp1-/-;hTDP1 cells + 20 nM CPT, ATP luminescence, 48 h. Potency, µM (highest dose often 46.2 µM), for the others: at the highest dose activity change, negative = growth inhibition, hits mostly inhibitors. hit rate 12% among 420,000. AID 686979; further: potency means the concentration at half of the fitted maximal effect; nearly all actives have a fitted effect of over 55% in size
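Cell growth measured by CellTiter-Glo luminescence after a minimum 48 h, 37 C compound exposure with 20 nM CPT in Tdp1-knockout DT40 cells stably expressing hTDP1, seeded 400/well; qHTS titration format.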
IL-1B inflam inh – inflammasome signaling inhibition, IL-1 beta readout; THP-1 LPS/ATP IL-1B secretion, AlphaLISA, 16 h; stronger effect = lower value; activity change, % at 57.5 µM; hit rate 4.7% among 360,000; in the data active means activity change below about -50%; inconclusive means mostly about -30% to -49%
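THP-1 cells pretreated 1 hr with compounds (up to 57.5 uM final), then stimulated with LPS (250 ng/mL final) plus ATP (1.25 mM final); secreted IL-1B measured by AlphaLISA after 16 hr, decreased signal indicating inhibition.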
Gal4-VP16 FLuc – inhibits Gal4-VP16 luciferase reporter, ROR gamma counter-screen. Drosophila S2 Gal4-VP16 UAS-luciferase, luminescence, 20 h. Potency, µM (top dose mostly 53.6 µM), for the others: at the top dose activity, negative = inhibition, usual class: inhibitors. hit rate 3.5% among 310,000;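 further: Gal4-VP16 expression switched on by copper sulfate through the metallothionein promoter; potency means the concentration at half of the fitted maximal effect; nearly all actives have a fitted effect of over 50% in size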
TDP1 cell noCPT – qHTS for Inhibitors of human tyrosyl-DNA phosphodiesterase 1 (TDP1): qHTS in cells in absence of CPT; DT40 Tdp1-/- hTDP1 cells, no CPT, ATP luminescence, 48 h; Potency, µM (top dose mostly 46.2 µM), for the others: top-dose activity change, negative = growth inhibition, most hits filed as inhibitors; hit rate 15% among 420,000; further: potency means the concentration at half of the fitted maximal effect; nearly all actives have a fitted effect of over 55% in size
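No-CPT arm: Tdp1-/-;hTDP1 DT40 cells (400/well) plus compounds, incubated ≥48 hr at 37 °C. Readout CellTiter-Glo luminescence.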
RORgamma inh – blocks mouse ROR gamma transcriptional activity. P51450. Drosophila S2 Gal4-RORgamma UAS-luciferase reporter, 20 h. Potency, µM (titrated, usually from 53.6 µM), inactives show top-dose activity change, negative = inhibition, actives largely listed as inhibitors. hit rate 5.4% among 310,000; further: potency means the concentration at half of the fitted maximal effect; nearly all actives have a fitted effect of over 60% in size
Target sequence (P51450 whole entry, looked up, the tested form may be a part): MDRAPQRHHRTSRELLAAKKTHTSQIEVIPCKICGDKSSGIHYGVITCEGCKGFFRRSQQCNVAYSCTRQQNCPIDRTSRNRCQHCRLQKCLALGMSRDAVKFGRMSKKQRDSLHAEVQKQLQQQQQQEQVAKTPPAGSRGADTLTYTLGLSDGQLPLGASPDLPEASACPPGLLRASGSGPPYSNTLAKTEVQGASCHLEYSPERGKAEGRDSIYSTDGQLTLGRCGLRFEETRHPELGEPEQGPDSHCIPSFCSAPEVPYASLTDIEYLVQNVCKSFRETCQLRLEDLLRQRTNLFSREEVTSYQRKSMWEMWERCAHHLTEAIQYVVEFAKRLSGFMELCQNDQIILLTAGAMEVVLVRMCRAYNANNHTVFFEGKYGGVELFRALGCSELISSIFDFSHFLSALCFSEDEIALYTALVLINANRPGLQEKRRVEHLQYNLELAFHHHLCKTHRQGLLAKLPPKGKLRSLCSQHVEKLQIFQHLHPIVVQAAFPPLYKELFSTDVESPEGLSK
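Read-out: Photinus luciferase luminescence; inhibitors lower reporter signal. Insect Schneider cells with Gal4-ROR gamma fusion under metallothionein promoter, UAS reporter; 700 uM final copper sulfate induction, 20 hr, ambient temperature.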
ELG1 repair inh – blocks ELG1-dependent DNA repair in HEK293T cells | HEK293T ELG1-luciferase reporter, luminescence, 16 h; DNA damage induced by 5-fluorouridine | Potency, µM (highest dose often 46.1 µM), without a hit: top-dose activity change, negative = inhibition, hits mostly inhibitors | hit rate 2.3% among 330,000; further: potency means the concentration at half of the fitted maximal effect; nearly all actives have a fitted effect of over 55% in size
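5-Fluorouridine DNA damage + compound/DMSO, 2,000 cells/well, 16 h, 37 °C/5% CO2. ONE-Glo, 30 min RT, luminescence. Readout = decrease in reporter signal.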
* marks the source's active call; other numbers are inactive results; ? = inconclusive; nt = no result given; [ ] = dose if it differs, or a comment. Most compounds without a hit are left out; they make up all but 21% or so of the library. Unless noted, the call rests on the fitted dose curve; in most records, active means well fitted curve in the direction sought with a large enough effect; inconclusive means small, poorly fitted or top-dose-only effect, or another doubt; inactive means no such curve, though single readings can be large; an effect the other way counts as inactive or inconclusive. On the % scale 0 is the no-effect control and ±100 the full control effect.

SMILES	DT40 TDP1 CPT	IL-1B inflam inh	Gal4-VP16 FLuc	TDP1 cell noCPT	RORgamma inh	ELG1 repair inh
COc1ccc(Nc2cc(C(=O)NCc3ccco3)c3ccccc3n2)cc1	nt	nt	-5%	nt	-4%	4%
Cc1ccnc(SCCn2c(N3CCC(C)CC3)nc3c2c(=O)n(C)c(=O)n3C)n1	?	48	nt	23µM*	nt	nt
CN1CCN(NC(=O)Nc2ccc(Br)cc2Cl)CC1	-8%	-50*	-4%	-4%	-1%	?
COc1ccc(OC)c(/C=C/c2[nH]c(=O)[nH]c(=O)c2[N+](=O)[O-])c1	19%	-59*	-26%	2%	-31%	6%
O=C(NCCCc1nc2ccccc2n1CCOc1ccccc1)C1CCCCC1	-28%	nt	nt	-26%	nt	nt
Cc1cccc(-n2nnnc2SCC(=O)c2cc(C)n(CC3CCCO3)c2C)c1 (configuration not stated)	-1%	53	24%	?	21%	?
Fc1ccc(-n2cc(-c3ccccc3)c3c(NN4CCOCC4)ncnc32)cc1	?	-73*	10µM*	23µM*	13µM*	?
Cc1ccccc1-n1ncc2c(SCC(=O)NC3CCCC3)ncnc21	21µM*	-71*	?	7.3µM*	?	?
COc1ccc(C=NNC(=O)CCCC(=O)NN=Cc2ccc(OC)c(OC)c2)cc1OC	?	-1	nt	-29%	nt	nt
COc1cc(C(=O)O[C@@H]2CC3CC[C@]2(C)C3(C)C)ccc1O	nt	nt	-19%	nt	-6%	nt
O=C(NC1CCCCC1)c1ccc2c(c1)S(=O)(=O)c1ccccc1C2=O	-27%	-17	nt	?	nt	nt
Cc1ccc(C(=O)N2N=C(c3ccccc3)CC2(O)C(F)(F)F)o1 (configuration not stated)	-2%	-5	-11%	?	-4%	-4%
c1ccc(-c2csc3ncnc(Sc4nnnn4-c4ccccc4)c23)cc1	?	nt	nt	10µM*	nt	nt
COc1ccc(OC)c(S(=O)(=O)N2CCCC(C)C2)c1 (configuration not stated)	-12%	-30	-3%	-15%	16%	10%
O=C(Cn1nc(Cc2ccncc2)c2ccccc2c1=O)Nc1cccnc1Cl	-25%	?	-2%	13%	-17%	7%
CN(C)CCn1c2c(c(SCC(=O)Nc3cccc4ccccc34)nc1=O)CCCC2	?	-8	nt	?	nt	?
Cc1nc(-c2ccccc2)cn(O)c1=O	-9%	-3	-72%	0%	6.3µM*	-3%
Cn1cc(/C=C(\C#N)C(=O)Nc2ncc(Cc3cccc(Cl)c3)s2)c2ccccc21	nt	nt	1.4µM*	nt	3.2µM*	-27%
CN(Cc1ccccc1)c1ccc(/C=C/c2nc3ccccc3s2)cc1	0.32µM*	nt	nt	0.1µM*	nt	nt
Cc1ccc(CCNC(=O)CN2C(=O)COc3ccc(S(=O)(=O)N4CCCCCC4)cc32)cc1	16µM*	nt	nt	16µM*	nt	nt
COc1ccc(Cc2c(-c3ccc(OC)c(OC)c3)nc3ccc(C)cn23)c(C)c1	?	-6	nt	16µM*	nt	nt
CCN(Cc1ccccc1)C(c1ccccn1)c1nnnn1C1CCCCC1 (configuration not stated)	?	-11	-6%	?	-9%	-1%
CCCCNC(=O)c1ccc(N2CCC3(CC2)OCCO3)c([N+](=O)[O-])c1	-21%	-20	0%	-13%	28%	-29%
O=C1NN(c2ccccc2)C(=O)/C1=C/c1coc2ccccc2c1=O	?	-11	13%	?	41%	?
COCc1cc(=O)oc2cc(NC(=O)c3ccc(C(C)(C)C)cc3)ccc12	9.2µM*	-12	2%	15µM*	6%	9%
SMILES	DT40 TDP1 CPT	IL-1B inflam inh	Gal4-VP16 FLuc	TDP1 cell noCPT	RORgamma inh	ELG1 repair inh
COc1ccc(C(=O)c2ccccc2)cc1	16%	16	0%	-11%	36%	?
CC(C)(C)c1ccc(C(=O)C[n+]2ccc(Cl)c3ccc(Cl)cc32)cc1	0.89µM*	nt	nt	0.35µM*	nt	nt
COc1cc(OC)c(Nc2nc3ccc(C(=O)c4ccccc4)cc3n3c(C)nnc23)cc1Cl	12%	nt	nt	0%	nt	nt
CNc1c(Br)cc(/C=C2\C=C(C(O)c3cc(Br)c(NC)c(Br)c3)c3ccccc32)cc1Br (configuration not stated)	?	nt	nt	-29%	nt	nt
CCOc1ccc(-c2nnc(Nc3ccc(OC)c(C(=O)N4CCCCC4)c3)c3ccccc23)cc1	?	-19	-30%	16µM*	?	?
CC(C)CC1C(=O)N(Cc2cn(CC3CCCCC3)nn2)CCS(=O)(=O)N1Cc1ccc(-c2cccc(C#N)c2)cc1 (configuration not stated)	21µM*	-11	nt	?	nt	nt
O=C(NCc1cccnc1)c1ccc([N+](=O)[O-])o1	?	-67*	-21%	?	-38%	0%
COc1ccc(S(=O)(=O)NCc2ccccn2)cc1NC(=O)c1ccc(Cl)cc1	?	-14	nt	16µM*	nt	?
O=[N+]([O-])c1ccc(O)c(-c2nc(-c3ccccc3)c(-c3cccs3)[nH]2)c1	21µM*	-4	11µM*	18µM*	-89%	?
Oc1ccccc1-c1nc(NCc2ccco2)c2ccccc2n1	-18%	-21	-10%	?	-27%	-17%
Cc1cc(-c2nnc(SCC(=O)Nc3ccc(C)c(C)c3)n2N)n[nH]1	3%	6	-13%	13%	-29%	23%
O=C(O)C(=O)Nc1ncn[nH]1	10%	19	nt	-28%	nt	nt
O=C(NC(=S)NCCN1CCOCC1)c1ccccc1Cl	-28%	13	-3%	-1%	-30%	2%
COC(=O)[C@]12CCCCC=C1N(Cc1ccccc1)C(=O)[C@H](CC(=O)N1CCCCC1)C2	?	-2	nt	?	nt	nt
COc1cc(=O)n2c(c1C(=O)NCc1ccco1)CCN(Cc1ccc3ccccc3c1)CC2	-26%	nt	nt	-16%	nt	nt
CCN1CCN(C(=O)CCc2nnc(CCc3ccc(OC)cc3)o2)[C@@H](C)C1=O	1%	1	0%	3%	18%	24%
CN(C)C(=O)c1c(NC(=O)c2ccco2)sc2c1CCCCC2	?	17	-1%	-5%	34%	5%
CN(C)c1cc(F)c(C=O)cc1F	17%	nt	nt	-2%	nt	nt
CC(C)CC1Nc2ncnc(N3CCN(c4ccccc4)CC3)c2N(Cc2ccc(Cl)cc2)C1=O (configuration not stated)	?	-30	nt	18µM*	nt	0%
